Screening data from PubChem BioAssay.
Shown are actives, neighbours in structure and some others; about 3% of the full set was active somewhere.
ALOX12 inh: inhibitors of human 12S-lipoxygenase ALOX12; AID 1671190; P18054; actives 1.1% (n = 580,000); Potency, µM (series often up to 108 µM), for the others: at the top dose activity change, negative = inhibition, hits mostly inhibitors; purified 12hLO, xylenol orange hydroperoxide absorbance
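Purified human 12hLO at 150 nM in 25 mM Hepes, 0.01% Triton X-100, pH 7.0, preincubated 15 min at room temperature with compound. Reaction started with 40 uM arachidonic acid, 30 min at room temperature. Hydroperoxide measured by Fe-xylenol orange, 573/405 nm absorbance ratio.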
GCN5L2 inh: blocks human GCN5L2 histone acetyltransferase; Q92830; Potency, µM (series often up to 58.9 µM), for the others: at the highest dose activity change, negative = inhibition, actives largely listed as inhibitors; AID 504327; actives 0.21% (n = 390,000); GCN5L2 HAT assay, ThioGlo1 CoA-SH fluorescence
Target sequence (Q92830 whole entry, looked up): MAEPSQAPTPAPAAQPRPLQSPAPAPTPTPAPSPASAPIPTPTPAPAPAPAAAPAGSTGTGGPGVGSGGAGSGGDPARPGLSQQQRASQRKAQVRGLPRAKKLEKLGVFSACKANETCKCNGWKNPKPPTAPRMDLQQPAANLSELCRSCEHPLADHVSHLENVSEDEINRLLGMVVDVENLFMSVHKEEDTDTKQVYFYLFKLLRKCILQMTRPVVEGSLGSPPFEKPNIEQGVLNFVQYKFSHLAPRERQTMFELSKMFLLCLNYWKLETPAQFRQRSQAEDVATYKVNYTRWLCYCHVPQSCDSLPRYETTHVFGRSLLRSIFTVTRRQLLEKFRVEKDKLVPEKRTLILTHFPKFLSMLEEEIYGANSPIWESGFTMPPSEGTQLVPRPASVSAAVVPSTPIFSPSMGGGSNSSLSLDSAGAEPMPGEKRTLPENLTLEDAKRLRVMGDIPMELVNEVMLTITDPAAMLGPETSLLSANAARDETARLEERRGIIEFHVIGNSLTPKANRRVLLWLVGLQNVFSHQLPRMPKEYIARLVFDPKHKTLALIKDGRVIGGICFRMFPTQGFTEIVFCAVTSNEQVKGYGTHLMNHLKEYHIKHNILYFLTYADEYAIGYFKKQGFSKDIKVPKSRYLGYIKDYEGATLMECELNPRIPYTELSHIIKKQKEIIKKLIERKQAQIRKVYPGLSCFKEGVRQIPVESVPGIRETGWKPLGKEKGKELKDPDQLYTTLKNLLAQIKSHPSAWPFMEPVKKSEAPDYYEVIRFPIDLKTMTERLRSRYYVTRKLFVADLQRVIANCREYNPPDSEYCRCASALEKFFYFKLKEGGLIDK
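Enzyme at 20nM final was mixed with library compounds for 15 min at room temperature. Peptide H3(1-25) at 75uM, acetyl-CoA at 70uM and ThioGlo1 at 50uM were then added. Plates were read immediately and after 20 min (Ex340nm/Em540nm).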
PLK1 PBD inh: inhibitors of human PLK1 polo-box domain binding; Plk1 PBD binding of FITC phosphopeptide, fluorescence polarization; P53350; Potency, µM, for inactives: max response, negative = inhibition, hits mostly inhibitors; actives 2.8% (n = 360,000); further: series mostly up to about 57 µM; nearly all actives have a fitted effect of over 65% in size
VDR inhibitor: inhibitors of human vitamin D receptor; Potency, µM, for the others: max response, negative = inhibition, hits mostly inhibitors; actives 0.93% (n = 400,000); AID 504847; VDR-SRC2-3 peptide fluorescence polarization, 2 h; P11473
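Fluorescence polarization assay measuring small-molecule disruption of VDR binding to the coregulator peptide SRC2-3. Compounds were pin-transferred (23 nl) into the reagent mix and incubated 2 h at room temperature before reading.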
The depositor's hits bear a star; ! = not confirmed by another sample. The call rests on the fitted dose curve; in most records, active means well fitted curve in the direction sought with a large enough effect; inconclusive means small, poorly fitted or top-dose-only effect, or another doubt; inactive means no such curve, though single readings can be large; an effect the other way counts as inactive or inconclusive. On the % scale 0 is the no-effect control and ±100 the full control effect; potency means the concentration at half of the fitted maximal effect.

`CCOC(=O)NNc1ccccc1` gave ALOX12 inh inconclusive, GCN5L2 inh inconclusive, PLK1 PBD inh -12% and VDR inhibitor -24%.
COc1ccc(F)cc1C(=O)C(=O)O was read as ALOX12 inh 8.9µM*.
CCOc1cc(-c2ccc(C)cc2)nc2ccc(C(=O)N3CCCC3)cc12 was read as ALOX12 inh 0%.
For Cc1noc(C)c1-c1ccc2ncnc(NC3CC3)c2c1 the results were ALOX12 inh inconclusive, GCN5L2 inh -1% and VDR inhibitor -19%.
Cc1noc(-c2cn(C3CCN(C(=O)c4sccc4C)C3)nn2)n1 (stereo not given) was read as ALOX12 inh 15%.
COc1ccccc1NC(=O)COc1ccc(C(F)(F)F)cc1[N+](=O)[O-] was read as ALOX12 inh -8%, PLK1 PBD inh 27µM* and VDR inhibitor -11%.
For Nc1nnc(CSCc2ccc(Cl)cc2)s1 the results were ALOX12 inh -10%, GCN5L2 inh 2%, PLK1 PBD inh -9% and VDR inhibitor 3%.
`CNc1nnc(SCc2ccc(F)cc2Cl)s1` gave ALOX12 inh 11%.
For O=c1c2c([N+](=O)[O-])cc([N+](=O)[O-])cc2sn1-c1ccc(Br)cc1 the results were GCN5L2 inh 7.1µM*, PLK1 PBD inh 2.7µM* and VDR inhibitor 25µM*.
`COc1cccc(NC(=O)Nc2nnc(Cc3ccccc3F)s2)c1` gave ALOX12 inh inconclusive, GCN5L2 inh -8%, PLK1 PBD inh -15% and VDR inhibitor -6%.
`O=C(Cn1cccc1-c1nc(-c2ccccc2)no1)Nc1cc(F)ccc1Cl` gave ALOX12 inh 16%.
Screening NC(=S)NNC(=S)Nc1ccccc1 returned ALOX12 inh inconclusive, GCN5L2 inh -5%, PLK1 PBD inh inconclusive and VDR inhibitor inconclusive.
`O=C(Nc1cccnc1)c1cc(-c2ccc(Br)cc2)nc2ccccc12` gave ALOX12 inh -9%, GCN5L2 inh -10%, PLK1 PBD inh -11% and VDR inhibitor 8%.
Screening O=C(NCCc1nc2ccccc2n1CCC1CCCCC1)c1ccco1 returned ALOX12 inh 5%.
Screening CN(C)S(=O)(=O)c1ccc(N2CCOCC2)c(C(=O)N2CCCc3ccccc32)c1 returned ALOX12 inh -2%.
`CC(C)(C)NC(=O)C(c1ccc(-c2ccccc2)cc1)n1c(=O)c(-c2ccco2)nc2ccccc21` (stereo not given) gave ALOX12 inh 40µM* and PLK1 PBD inh -19%.
Screening COc1ccc([N+](=O)[O-])cc1NC(=O)CSCc1cc(C)cc(C)c1 returned ALOX12 inh inconclusive, GCN5L2 inh -5%, PLK1 PBD inh 30µM* and VDR inhibitor -24%.
`O=C(CSc1n[nH]c(-c2cccnc2)n1)OC1CCCCC1` gave ALOX12 inh inconclusive, GCN5L2 inh 3%, PLK1 PBD inh 12µM* and VDR inhibitor inconclusive.
`CCc1ccc(/C=C/C(=O)C2C(=O)c3ccccc3C2=O)cc1` gave ALOX12 inh inconclusive, GCN5L2 inh inconclusive, PLK1 PBD inh 27µM* and VDR inhibitor inconclusive.
For Clc1ccccc1-c1nc(/C=N/N2CCOCC2)c2ccccn12 the results were ALOX12 inh 55%, GCN5L2 inh -4%, PLK1 PBD inh 24µM* and VDR inhibitor inconclusive.
For CCCC(OC(=O)c1cc(C)nc2ccccc12)C(=O)Nc1cc(C)on1 (stereo not given) the results were ALOX12 inh -46%.
`COc1cc(OC)c2c(O)c3c(c(-c4c5c(c(O)c6c(OC)cc(OC)cc46)CO[C@@H](C)[C@H]5O)c2c1)[C@H](O)[C@H](C)OC3` gave GCN5L2 inh inconclusive, PLK1 PBD inh 21µM* and VDR inhibitor 3%.
O=C(COc1ccc([N+](=O)[O-])cc1)Nc1ccc2oc(-c3cccnc3)nc2c1 was read as ALOX12 inh 1%.
For CO[C@H]1/C=C/O[C@@]2(C)Oc3c(C)c(O)c4c(O)c(c5c(c4c3C2=O)NC2(CCN(CC(C)C)CC2)N=5)=NC(=O)/C(C)=C\C=C\[C@H](C)[C@H](O)[C@@H](C)[C@@H](O)[C@@H](C)[C@H](OC(C)=O)[C@@H]1C the results were ALOX12 inh -11%, GCN5L2 inh 11%, PLK1 PBD inh -8% and VDR inhibitor 40µM*!.
